In the supplement of paper PMC10849652:
Targets with a hit are over-represented here; the source holds about 7,900 in all. About 0.6% of all pairs of compound and target were hits.

Legend:
Assay in all cases: log2 fold change, soluble protein after heating vs DMSO (PISA); higher = thermal stabilisation; K562 cells, 10 uM, 30 min; active = over 0.2 and 3.5 SD of the protein, either way, in both replicates (recomputed)
[1] = compound: C1=CC=C(C=C1)[C@H](COC2=CC3=C(C=C2)NC(=O)N3)NC(=O)C4=CC=CN(C4=O)CC5=CC(=C(C=C5)F)F
Outline: (§1)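 K562 cells (2×10^6 cells/mL) were treated with 10 μM compound for 30 min, and aliquots were heated for 3 min over 48°C-58°C. Pooled aliquots were extracted in PBS with 0.5% NP-40 at 4°C, and the supernatant after 21,000xg for 90 min was measured by TMTpro 16plex LC-MS/MS with channel sums equalised. Reported thermal stability, relative to control samples and from duplicates, is a log2 fold change.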

[2] = compound: CC1=C(SC2=C1C(=N[C@H](C3=NN=C(N32)C)CC(=O)N)C4=CC=C(C=C4)Cl)C
Outline: as §1

[3] = compound: CC1=C2C(=CC=C1)N=C(N(C2=O)C3=CC=CC=C3C)CN4C=NC5=C(N=CN=C54)N
Outline: as §1

[4] = compound: Cc1sc2c(c1C)C(c1ccc(Cl)cc1)=N[C@@H](CC(=O)OC(C)(C)C)c1nnc(C)n1-2
Outline: as §1

[5] = compound: c1ccc([C@@H]2C[C@H]2NC2CCNCC2)cc1
Outline: as §1

Measured: log2 fold change

GAGE12F (UniProt P0CL80)
inactive: [1] -0.016 | [2] 0.137 | [3] 0.109 | [4] -0.089 | [5] 0.012

GALC (UniProt P54803)
Sequence of UniProt P54803 (P54803 whole entry, looked up): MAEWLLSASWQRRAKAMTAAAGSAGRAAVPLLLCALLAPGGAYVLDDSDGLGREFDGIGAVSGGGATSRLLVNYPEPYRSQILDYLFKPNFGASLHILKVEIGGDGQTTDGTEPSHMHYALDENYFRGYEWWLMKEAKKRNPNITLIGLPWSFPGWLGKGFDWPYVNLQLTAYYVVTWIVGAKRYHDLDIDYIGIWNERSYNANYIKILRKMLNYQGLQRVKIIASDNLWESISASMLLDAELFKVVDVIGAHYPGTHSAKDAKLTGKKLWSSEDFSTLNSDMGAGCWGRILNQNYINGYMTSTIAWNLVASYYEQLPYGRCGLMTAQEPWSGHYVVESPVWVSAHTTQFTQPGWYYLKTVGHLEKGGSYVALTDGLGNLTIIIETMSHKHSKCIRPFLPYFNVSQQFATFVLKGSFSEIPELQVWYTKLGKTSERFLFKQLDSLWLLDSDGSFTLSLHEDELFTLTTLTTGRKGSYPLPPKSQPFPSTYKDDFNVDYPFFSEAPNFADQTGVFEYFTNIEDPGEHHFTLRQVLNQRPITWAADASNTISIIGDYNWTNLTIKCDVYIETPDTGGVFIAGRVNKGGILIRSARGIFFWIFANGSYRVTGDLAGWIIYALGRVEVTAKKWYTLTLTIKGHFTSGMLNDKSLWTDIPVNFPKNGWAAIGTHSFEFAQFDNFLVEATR
inactive: [1] 0.046 | [2] 0.055 | [3] 0.055 | [4] -0.043 | [5] 0.006

H3-3A (UniProt P84243)
inactive: [1] -0.004 | [2] 0.053 | [3] 0.154 | [4] -0.058 | [5] -0.102

GOLGB1 isoform 2 (UniProt Q14789)
inactive: [1] 0.045 | [2] -0.024 | [3] 0.018 | [4] 0.013 | [5] 0.045

IFNGR1 (UniProt P15260)
inactive: [1] 0.106 | [2] 0.105 | [3] 0.028 | [4] 0.046 | [5] 0.03

FEN1 (UniProt P39748)
Sequence of UniProt P39748 (P39748 whole entry, looked up): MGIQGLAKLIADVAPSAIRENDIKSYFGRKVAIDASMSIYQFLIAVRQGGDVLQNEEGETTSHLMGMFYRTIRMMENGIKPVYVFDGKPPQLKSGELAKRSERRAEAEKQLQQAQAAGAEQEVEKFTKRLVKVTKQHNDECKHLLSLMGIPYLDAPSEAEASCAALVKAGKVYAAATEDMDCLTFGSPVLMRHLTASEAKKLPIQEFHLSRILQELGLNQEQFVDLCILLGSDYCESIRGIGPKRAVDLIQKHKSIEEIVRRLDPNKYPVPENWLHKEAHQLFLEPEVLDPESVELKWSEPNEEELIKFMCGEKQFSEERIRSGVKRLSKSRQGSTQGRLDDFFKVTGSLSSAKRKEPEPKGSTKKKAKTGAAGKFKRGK
inactive: [1] -0.198 | [2] 0.097 | [3] 0.157 | [4] -0.009 | [5] -0.043

HNRNPUL2 (UniProt Q1KMD3)
inactive: [1] 0.054 | [2] -0.05 | [3] -0.041 | [4] 0.105 | [5] 0.04

HMG20A (UniProt Q9NP66)
inactive: [1] 0.07 | [2] -0.085 | [3] 0.048 | [4] 0.048
active: [5] 0.536

HDDC2 (UniProt Q7Z4H3)
inactive: [1] 0.009 | [2] 0.057 | [3] -0.012 | [4] -0.071 | [5] -0.038

GSTM4 (UniProt Q03013)
Sequence of UniProt Q03013 (Q03013 whole entry, looked up): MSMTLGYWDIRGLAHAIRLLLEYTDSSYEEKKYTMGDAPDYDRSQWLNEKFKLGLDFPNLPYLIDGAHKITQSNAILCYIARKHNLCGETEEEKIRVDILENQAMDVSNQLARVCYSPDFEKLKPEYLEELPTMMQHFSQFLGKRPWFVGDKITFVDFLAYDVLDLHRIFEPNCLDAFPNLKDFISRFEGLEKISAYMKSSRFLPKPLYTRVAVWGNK
inactive: [1] 0.064 | [2] 0.063 | [3] -0.114 | [4] -0.027 | [5] 0.03

HDAC10 (UniProt Q969S8)
Sequence of UniProt Q969S8 (Q969S8 whole entry, looked up): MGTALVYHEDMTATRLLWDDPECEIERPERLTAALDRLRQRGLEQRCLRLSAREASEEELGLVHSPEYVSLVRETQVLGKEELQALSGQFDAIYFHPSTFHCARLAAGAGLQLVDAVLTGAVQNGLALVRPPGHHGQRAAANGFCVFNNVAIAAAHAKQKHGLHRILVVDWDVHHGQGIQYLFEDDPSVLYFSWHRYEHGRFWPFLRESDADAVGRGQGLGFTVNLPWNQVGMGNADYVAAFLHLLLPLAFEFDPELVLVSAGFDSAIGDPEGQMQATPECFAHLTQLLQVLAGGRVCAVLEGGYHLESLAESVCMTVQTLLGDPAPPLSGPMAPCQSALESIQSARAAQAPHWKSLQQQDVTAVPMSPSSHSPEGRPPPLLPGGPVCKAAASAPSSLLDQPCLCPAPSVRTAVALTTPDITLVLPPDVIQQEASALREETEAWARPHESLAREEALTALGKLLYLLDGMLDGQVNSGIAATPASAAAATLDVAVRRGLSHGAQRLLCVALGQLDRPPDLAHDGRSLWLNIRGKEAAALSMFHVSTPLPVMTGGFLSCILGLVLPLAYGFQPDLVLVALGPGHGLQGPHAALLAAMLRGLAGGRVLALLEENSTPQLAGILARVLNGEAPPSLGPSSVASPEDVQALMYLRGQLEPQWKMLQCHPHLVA
inactive: [1] -0.061 | [2] -0.028 | [3] 0.07 | [4] 0.12 | [5] -0.051

GTF2A2 (UniProt P52657)
Sequence of UniProt P52657 (P52657 whole entry, looked up): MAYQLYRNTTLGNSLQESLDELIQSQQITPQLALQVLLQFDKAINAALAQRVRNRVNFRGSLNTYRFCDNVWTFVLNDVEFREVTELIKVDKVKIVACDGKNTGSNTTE
inactive: [1] 0.003 | [2] 0.057 | [3] 0.092 | [4] -0.064 | [5] -0.017

HBZ (UniProt P02008)
Sequence of UniProt P02008 (P02008 whole entry, looked up): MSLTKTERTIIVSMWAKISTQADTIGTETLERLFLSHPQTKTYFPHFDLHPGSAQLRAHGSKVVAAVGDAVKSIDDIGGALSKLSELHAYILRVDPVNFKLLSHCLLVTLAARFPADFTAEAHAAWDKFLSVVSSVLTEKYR
inactive: [1] 0.047 | [2] 0.191 | [3] 0.091 | [4] -0.132 | [5] -0.009

HNRNPUL1 (UniProt Q9BUJ2)
Sequence of UniProt Q9BUJ2 (Q9BUJ2 whole entry, looked up): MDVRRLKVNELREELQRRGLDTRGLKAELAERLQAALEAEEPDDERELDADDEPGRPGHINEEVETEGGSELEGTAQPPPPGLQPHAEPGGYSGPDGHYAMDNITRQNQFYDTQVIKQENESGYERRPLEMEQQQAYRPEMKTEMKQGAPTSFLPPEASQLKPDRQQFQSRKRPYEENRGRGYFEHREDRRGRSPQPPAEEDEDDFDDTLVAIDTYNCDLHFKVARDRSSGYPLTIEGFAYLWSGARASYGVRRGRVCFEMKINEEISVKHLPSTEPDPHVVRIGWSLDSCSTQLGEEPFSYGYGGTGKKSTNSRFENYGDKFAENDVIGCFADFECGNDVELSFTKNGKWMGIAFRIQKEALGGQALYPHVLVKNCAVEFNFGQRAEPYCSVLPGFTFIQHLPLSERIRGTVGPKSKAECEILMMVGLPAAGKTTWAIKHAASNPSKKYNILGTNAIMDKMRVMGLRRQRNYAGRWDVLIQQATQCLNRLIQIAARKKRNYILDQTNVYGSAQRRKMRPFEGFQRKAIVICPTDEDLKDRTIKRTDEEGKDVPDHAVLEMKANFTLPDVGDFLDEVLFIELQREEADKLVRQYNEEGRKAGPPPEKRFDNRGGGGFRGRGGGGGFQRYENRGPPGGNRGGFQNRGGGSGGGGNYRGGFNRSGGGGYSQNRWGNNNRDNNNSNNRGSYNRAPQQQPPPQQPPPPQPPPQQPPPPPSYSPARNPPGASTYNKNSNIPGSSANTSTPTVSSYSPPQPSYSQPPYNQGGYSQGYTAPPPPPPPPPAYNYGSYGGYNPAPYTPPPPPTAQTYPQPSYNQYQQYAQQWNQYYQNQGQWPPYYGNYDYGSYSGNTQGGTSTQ
inactive: [1] -0.021 | [2] -0.028 | [3] 0.024 | [4] 0.07 | [5] 0.058

H1FX (UniProt Q92522)
Sequence of UniProt Q92522 (Q92522 whole entry, looked up): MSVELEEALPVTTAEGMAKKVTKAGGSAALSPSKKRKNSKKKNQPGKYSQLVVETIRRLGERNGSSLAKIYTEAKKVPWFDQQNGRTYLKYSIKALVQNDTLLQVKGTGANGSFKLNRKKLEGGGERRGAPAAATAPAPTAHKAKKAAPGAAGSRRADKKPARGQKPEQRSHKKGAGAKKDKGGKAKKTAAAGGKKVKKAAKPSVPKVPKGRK
inactive: [1] 0.088 | [2] -0.146 | [3] -0.21 | [4] 0.135 | [5] -0.005

HADHB (UniProt P55084)
inactive: [1] -0.238 | [2] 0.235 | [3] 0.2 | [4] 0.363 | [5] -0.085

GALNT2 (UniProt Q10471)
inactive: [1] 0.008 | [2] 0.057 | [3] 0.001 | [4] 0.007 | [5] -0.004

HP1BP3 (UniProt Q5SSJ5)
inactive: [1] 0.015 | [2] -0.04 | [3] 0.087 | [4] 0.142 | [5] 0.011

GLCCI1 (UniProt Q86VQ1)
Sequence of UniProt Q86VQ1 (Q86VQ1 whole entry, looked up): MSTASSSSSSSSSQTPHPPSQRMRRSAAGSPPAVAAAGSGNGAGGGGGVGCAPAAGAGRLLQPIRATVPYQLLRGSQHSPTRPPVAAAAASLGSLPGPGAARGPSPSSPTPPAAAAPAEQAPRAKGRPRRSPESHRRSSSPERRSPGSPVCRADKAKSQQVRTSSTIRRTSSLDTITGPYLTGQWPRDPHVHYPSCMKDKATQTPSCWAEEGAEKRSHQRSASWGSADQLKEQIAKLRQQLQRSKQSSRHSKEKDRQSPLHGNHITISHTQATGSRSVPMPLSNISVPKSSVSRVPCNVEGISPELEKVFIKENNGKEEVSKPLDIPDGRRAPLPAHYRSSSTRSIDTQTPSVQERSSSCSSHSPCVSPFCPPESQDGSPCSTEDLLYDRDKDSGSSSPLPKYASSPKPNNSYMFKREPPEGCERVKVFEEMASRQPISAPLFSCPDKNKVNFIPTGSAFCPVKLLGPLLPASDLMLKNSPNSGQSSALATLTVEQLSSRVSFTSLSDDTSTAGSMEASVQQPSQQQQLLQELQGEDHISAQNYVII
inactive: [1] -0.088 | [2] -0.041 | [3] 0.137 | [4] 0.013 | [5] -0.075

FDPS (UniProt P14324)
inactive: [1] -0.328 | [2] 0.063 | [3] 0.143 | [4] 0.001 | [5] -0.121

GALNT4 (UniProt Q8N4A0)
Sequence of UniProt Q8N4A0 (Q8N4A0 whole entry, looked up): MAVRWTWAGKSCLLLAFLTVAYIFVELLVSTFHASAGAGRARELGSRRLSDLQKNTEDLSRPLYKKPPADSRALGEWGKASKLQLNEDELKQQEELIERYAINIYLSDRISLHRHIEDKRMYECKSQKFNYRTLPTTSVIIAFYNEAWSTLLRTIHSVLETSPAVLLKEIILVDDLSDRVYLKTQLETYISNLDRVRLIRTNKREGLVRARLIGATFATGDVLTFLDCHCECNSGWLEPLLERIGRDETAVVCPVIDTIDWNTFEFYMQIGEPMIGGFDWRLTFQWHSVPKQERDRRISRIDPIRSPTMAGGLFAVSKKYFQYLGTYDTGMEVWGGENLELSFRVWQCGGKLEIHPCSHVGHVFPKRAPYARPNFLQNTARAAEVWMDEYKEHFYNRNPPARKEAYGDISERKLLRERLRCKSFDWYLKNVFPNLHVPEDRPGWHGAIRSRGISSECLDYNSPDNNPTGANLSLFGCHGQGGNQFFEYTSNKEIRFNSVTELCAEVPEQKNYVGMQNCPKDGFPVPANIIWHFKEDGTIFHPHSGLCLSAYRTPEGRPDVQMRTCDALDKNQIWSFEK
inactive: [1] 0.007 | [2] 0.062 | [3] 0.109 | [4] -0.033 | [5] -0.002

GSR (UniProt P00390)
inactive: [1] 0.006 | [2] 0.044 | [3] 0.034 | [4] -0.023 | [5] -0.003

IDI1 isoform 2 (UniProt Q13907)
Sequence of UniProt Q13907 (Q13907 whole entry, looked up): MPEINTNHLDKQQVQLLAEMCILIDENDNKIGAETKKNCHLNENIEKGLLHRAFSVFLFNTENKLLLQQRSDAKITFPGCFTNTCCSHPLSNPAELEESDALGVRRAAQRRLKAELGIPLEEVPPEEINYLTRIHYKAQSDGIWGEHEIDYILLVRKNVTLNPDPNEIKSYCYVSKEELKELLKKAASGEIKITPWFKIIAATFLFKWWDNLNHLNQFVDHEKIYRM
inactive: [1] -0.024 | [2] 0.024 | [3] 0.037 | [4] 0.003 | [5] -0.007

GTF2E2 (UniProt P29084)
Sequence of UniProt P29084 (P29084 whole entry, looked up): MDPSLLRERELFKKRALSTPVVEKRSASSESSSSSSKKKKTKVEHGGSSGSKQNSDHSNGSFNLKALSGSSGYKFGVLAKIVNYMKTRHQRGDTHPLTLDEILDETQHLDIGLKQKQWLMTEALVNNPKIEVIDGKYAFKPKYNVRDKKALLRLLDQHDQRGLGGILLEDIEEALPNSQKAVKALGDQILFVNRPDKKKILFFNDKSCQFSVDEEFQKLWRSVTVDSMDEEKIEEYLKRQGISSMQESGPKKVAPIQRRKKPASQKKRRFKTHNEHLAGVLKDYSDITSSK
inactive: [1] -0.009 | [2] 0.043 | [3] 0.126 | [4] -0.058 | [5] 0.012
